# LmPK inh: inhibitors of Leishmania mexicana pyruvate kinase | Q27686 | purified LmPK, Kinase-Glo ATP luminescence, 1 h | Potency, µM (top dose mostly 57.5 µM), inactives show at the top dose activity change, negative = inhibition, actives largely listed as inhibitors | actives 0.37% (n = 290,000); also: potency is read from the fitted curve at half-maximal effect; % is scaled to controls: 0 for no effect and ±100 for the full control effect
# Target sequence (Q27686 whole entry, looked up): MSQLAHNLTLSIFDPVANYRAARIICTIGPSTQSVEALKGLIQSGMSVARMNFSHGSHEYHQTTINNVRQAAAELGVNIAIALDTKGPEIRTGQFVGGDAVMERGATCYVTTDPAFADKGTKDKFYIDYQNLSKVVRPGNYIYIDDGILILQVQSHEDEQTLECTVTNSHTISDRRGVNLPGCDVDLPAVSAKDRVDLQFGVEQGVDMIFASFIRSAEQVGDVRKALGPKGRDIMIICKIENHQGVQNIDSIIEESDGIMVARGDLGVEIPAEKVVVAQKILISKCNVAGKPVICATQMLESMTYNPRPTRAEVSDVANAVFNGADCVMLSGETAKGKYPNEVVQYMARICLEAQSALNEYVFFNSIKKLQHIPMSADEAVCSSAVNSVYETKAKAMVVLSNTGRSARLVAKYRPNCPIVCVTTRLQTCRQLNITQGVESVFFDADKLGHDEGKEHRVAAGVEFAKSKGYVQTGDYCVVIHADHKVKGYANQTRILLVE
#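 Pyruvate kinase activity monitored as ATP production (luciferase luminescence). Conditions: 0.1 nM enzyme, 0.5 mM PEP, 0.1 mM ADP, 1 h, RT; normalized against uninhibited and no-enzyme wells.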
# Tb PYK inh: blocks Trypanosoma brucei pyruvate kinase; TbPYK enzyme, Kinase-Glo Plus ATP luminescence, 45 min; Potency, µM (doses to about 76.8 µM), for inactives: at the top dose activity, negative = inhibition, actives largely listed as inhibitors; actives 0.12% (n = 410,000); AID 624173; also: potency is read from the fitted curve at half-maximal effect; % is scaled to controls: 0 for no effect and ±100 for the full control effect; nearly all actives have a fitted effect of over 50% in size
#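 Screened from lowest to highest concentration, compounds were pinned into TbPYK/substrate mixtures, and ADP (130 uM final) was added. Plates sat at room temperature for 45 min prior to Kinase-Glo Plus detection by luminescence.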
# RE007 growth inh: less growth of the S. pombe RE007 Vpr strain | actives 0.21% (n = 360,000) | Potency, µM (doses to about 92.2 µM), for the others: at the highest dose activity change, negative = less growth, actives largely listed as inhibitors | S. pombe RE007 Vpr strain, BacTiter-Glo ATP luminescence, 24 h; active = well fitted falling curve with a large enough effect; inconclusive = small, poorly fitted or top-dose-only effect; inactive = no such curve, though single readings can be large or run the other way; also: potency is read from the fitted curve at half-maximal effect; % is scaled to controls: 0 for no effect and ±100 for the full control effect; nearly all actives have a fitted effect of over 50% in size
#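 Fission yeast RE007 carrying one integrated HIV-1 vpr copy, seeded at OD 0.01 in PMG+AL medium with 23 nL pinned compound. Grown 24 h at 30 degrees; viability read by BacTiter-Glo luminescence after 5 min.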
# FBPA Giardia inh: blocks Giardia fructose-bisphosphate aldolase activity | purified Giardia FBPA | actives 0.71% (n = 290,000) | Potency, µM (doses to about 59.6 µM), inactives show at the top dose activity, negative = inhibition, actives largely listed as inhibitors | AID 2451 | A8B2U2; also: potency is read from the fitted curve at half-maximal effect; % is scaled to controls: 0 for no effect and ±100 for the full control effect; nearly all actives have a fitted effect of over 55% in size
#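 Giardia FBPA (40 nM reagent) was preincubated 10 min at RT with compound (up to 57.5 uM final), then substrate plus GAPDH/TPI/NAD/arsenate coupling system with diaphorase/resazurin was added; resorufin fluorescence (525/598 nm) was read after 20 min.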
# Shiga toxin inh: Shiga toxin inhibition. inhibition, % at 38.7 µM. actives 9.2% (n = 290,000). Vero cells, Shiga toxin protein synthesis inhibition reporter; in the data active = inhibition mostly above about 28%, no sharp cut-off; inactive = mostly below about 43%; also: 0% is about no effect
# Cycloheximide cs: counter-screen hit for Shiga toxin inhibitors, cycloheximide | cell reporter, cycloheximide protein synthesis inhibition counterscreen | max response, % | actives 12% (n = 300,000) | AID 2314; in the data active = max response mostly above about 13%, no sharp cut-off; inactive = mostly below about 14%; also: read at 38.3 µM for the half of the compounds with a filed dose; 0% is about no effect
# Starred values were filed as active, the others as inactive; u = inconclusive; x = no result given; + = active, no number; [ ] = remark or other dose. Shown is part of a subset that was picked to be rich in hits. Unless noted, calls follow the shape of the dose curve; as a rule, active = well fitted curve in the direction sought with a large enough effect; inconclusive = small, poorly fitted or top-dose-only effect, or another doubt; inactive = no such curve, though single readings can be large; an effect the other way counts as inactive or inconclusive.
SMILES,LmPK inh,Tb PYK inh,RE007 growth inh,FBPA Giardia inh,Shiga toxin inh,Cycloheximide cs
CCCc1nnc(NC(=O)C(CC)Sc2nnc3c4ccccc4n(C)c3n2)s1 (stereo not drawn),x,-2.7%,x,x,x,x
Cc1cc[n+](-c2[nH]c(=O)sc2/C=N/N=C(\[O-])c2ccncc2)cc1,-7.2%,1.1%,0.3%,x,-4.3,-7.3
COc1cccc(/C=N/Nc2snc(SC)c2C#N)c1O,-13.1%,-9.3%,-1.7%,1.6%,69.4*,72.3*
Cc1nc(-c2ccc(S(=O)(=O)N3CCN(c4ccccc4F)CC3)cc2)co1,x,-0.1%,x,x,x,x
COc1ccc(C)cc1NC(=O)C1CCN(S(=O)(=O)c2ccc3c(c2)CCCN3C(C)=O)CC1,x,-9.8%,x,x,x,x
COc1ccc(NC(=S)N2CCC(C(=O)c3ccc(C)cc3)CC2)cc1,0.8%,-13.7%,3.6%,-13.4%,-1.2,8.9*
O=S(=O)(Cc1cc(-c2ccc(Cl)cc2)no1)c1ccccc1,0.6%,-8.0%,-18.2%,-3.3%,44.2*,38.0*
Cc1ccc(-c2nnc(-c3cc(C)on3)o2)cc1,-10.8%,-5.1%,-16.4%,-4.2%,59.0*,38.9*
COc1cc(NC(=O)C2Cc3ccccc3CN2S(C)(=O)=O)cc(OC)c1 (stereo not drawn),0.5%,-5.9%,5.5%,-3.7%,-3.7,1.7
COc1ccc(NC(=O)Nc2cnccn2)cc1,-0.3%,-7.4%,-5.7%,-0.6%,48.0*,35.7*
Cn1cc(-c2nc3cnc(Oc4cccc(Cl)c4)nc3n(CCC#N)c2=O)c2ccccc21,x,2.6%,x,1.0%,x,x
CC1(C)CC(=O)c2sc(NC(=O)c3cccs3)nc2C1,u,-7.4%,u,1.2%,19.2,15.7*
C[C@@H]1[C@@H](Sc2ccccc2)CC(=O)O[C@@H]1c1ccc(-c2ccccc2)cc1,x,-0.7%,-1.3%,1.0%,81.8*,63.1*
Cc1cccn2cc(COc3cccc([N+](=O)[O-])c3)nc12,2.2%,-5.4%,u,-9.0%,61.1*,21.7*
CCOC(CNC(=O)c1ccc2c(c1)ncn2-c1ccccc1OC)OCC,11.7%,2.2%,-12.4%,-2.2%,-2.9,-2.0
COc1ccc(Br)c(OC)c1C(=O)NC(=O)Nc1nc(C)cc(C)n1,9.8%,-5.0%,-7.6%,19.9µM*,-9.9,-3.0
CCOc1ccc(NC(=O)Nc2ccc(NC(C)=O)cc2)cc1,-0.7%,-2.5%,-5.2%,6.3%,21.7,2.8
CS(=O)(=O)c1ccc2nc(NC(=O)c3cccs3)sc2c1,15.8µM*,-25.6%,u,5.5%,8.9,-1.8
Cc1ccc2sc(-c3ccc(N)cc3)nc2c1,x,-8.6%,x,x,x,x
Cc1cc(C)c(C#N)c(SCc2ccc(F)cc2)n1,-3.2%,4.1%,-11.5%,4.4%,6.8,-3.4
Cc1cccc(NC(=O)Nc2cc(C)on2)c1,0.5%,-2.8%,2.3%,8.7%,71.1*,39.3*
C/C(=N\S(=O)(=O)c1ccc(C)cc1)NC(=S)Nc1ccc(C)cc1,-1.7%,1.2%,-13.4%,u,118.1*,40.5*
Cc1ccc(OCC(=O)Nc2nnc(SCc3cc(=O)c4ccccc4[nH]3)s2)cc1C,x,-9.9%,x,x,x,x
CCCCn1nc(NC(=O)c2cccc(Cl)c2)c2cc3cccc(C)c3nc21,x,-0.8%,x,x,x,x
Cn1c(=O)c2cc(S(=O)(=O)NC(Cc3ccccc3)C(=O)Nc3ccc(F)cc3)ccc2n(C)c1=O (stereo not drawn),x,-1.1%,x,x,x,x
SMILES,LmPK inh,Tb PYK inh,RE007 growth inh,FBPA Giardia inh,Shiga toxin inh,Cycloheximide cs
CCN(Cc1ccccc1)C(=O)c1cc2c(s1)-c1c(C)cccc1OC2,x,-0.2%,x,x,x,x
CCc1ccc(-n2nnc(-c3nc(-c4cccs4)no3)c2N)cc1,x,-4.1%,x,x,x,x
Cc1ccc(NC(=O)Cn2cc3c(n2)CCCCC3)cc1,x,-6.5%,x,x,x,x
Cc1cc(C)n2nc(C(=O)Nc3nnc(C4CC4)s3)nc2n1,-0.2%,-7.3%,14.1%,u,-17.8,-1.5
Cc1ccc(-c2cc(C(=O)N3CCN(c4ccccc4O)CC3)c3ccccc3n2)o1,-6.4%,-8.3%,4.2%,x,65.8*,35.3*
Cc1cccc(NC(=O)CN2C(=O)COc3ccc(S(=O)(=O)N4CCC(C)CC4)cc32)c1C,x,-2.8%,x,x,x,x
Cc1ccc(-n2ncc(Cl)c2C(=O)NC2CC2)cc1,-12.6%,-9.8%,-10.7%,1.3%,93.4*,49.4*
COc1ccc(C=O)cc1CSc1ccccn1,1.2%,-13.0%,-1.4%,-5.7%,14.0,10.8*
O=C(Nc1ccsn1)c1ccc(Cl)cc1Cl,1.6%,5.5%,9.7%,6.9%,46.8*,41.3*
O=C(Nc1ccc2oc(-c3cccc4ccccc34)nc2c1)c1ncn[nH]1,0.8%,6.3%,10.8%,0.7%,27.5,18.1*
COc1cccc(Cn2c(=O)c(-c3cccs3)nc3cnc(N4CCNCC4)nc32)c1,x,x,x,-9.7%,x,x
O=C(CCn1cccn1)Nc1ccc(-c2ccno2)cc1,-2.6%,-1.7%,15.0%,4.7%,34.1*,33.1*
COc1cccc(-c2nc(NC3CC3)c3ccccc3n2)c1,x,x,x,-25.0%,x,x
CC1(C)Cc2nc3sc4c(=O)n(CC(=O)NCc5ccco5)cnc4c3cc2CO1,0.7%,-5.2%,5.5%,1.6%,68.6*,25.8*
Cc1cccc(OCCn2c(=O)sc3ccccc32)c1,-4.3%,-1.5%,-4.4%,1.1%,79.1*,35.8*
CCc1ccc(NC(=O)CSC2=Nc3ccccc3C3=NC(CCC(=O)NCc4ccccc4OC)C(=O)N23)cc1 (stereo not drawn),x,1.9%,x,x,x,x
CCn1nc(C(=O)Nc2nc3ccccc3[nH]2)c2ccccc2c1=O,0.1%,2.7%,-3.5%,-8.3%,10.7,-2.7
CCCC(=O)Nc1nnc(SCc2cc(=O)c3ccc(C)cc3[nH]2)s1,x,1.2%,x,x,x,x
Cc1cccc(NC(=O)c2ccc(F)c(S(=O)(=O)NCc3ccco3)c2)c1,-12.0%,-11.8%,1.7%,x,83.8*,43.7*
COc1cccc(CCNC(=O)c2c(O)nc3ccccn3c2=O)c1,x,-3.1%,x,x,x,x
O=[N+]([O-])c1ccc(Nc2ccc(Cl)cc2)nc1,8.1%,1.8%,-3.0%,-3.8%,4.3,-4.7
O=C(COC(=O)c1ccccn1)Nc1nc(-c2ccccc2)cs1,-7.4%,3.5%,-16.4%,-4.3%,80.7*,41.5*
O=C(NC(=O)c1ccccc1F)OCc1ccc(Cl)cc1Cl,2.9%,-3.7%,-5.3%,-0.3%,69.3*,26.4*
CC(C)(C)n1ncc2c(=O)n(CC(=O)c3ccc(Cl)cc3)cnc21,-0.6%,-8.2%,-17.3%,2.4%,84.1*,78.4*
CSCc1ccc(C(=O)NCc2ccc(C)cc2)cc1,2.2%,-0.4%,-13.7%,7.4%,+,21.0*
COc1cccc(C(=O)O/N=C(\N)c2ccccn2)c1,14.1µM*,u,u,11.3%,-14.6,-9.2

# Source: PubChem
